# Screening results: PubChem, National Center for Advancing Translational Sciences (NCATS)
# This is a sample that favours compounds with a hit; in the whole collection about 3.6% have one here.
# Sfp inh: blocks B. subtilis Sfp PPTase activity. Q9F4F7. Biochemical Sfp PPTase activity, qHTS. Potency, µM, inactives show largest response in the series, negative = inhibition, most hits filed as inhibitors. hit rate 3.5% among 310,000. AID 1490;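 note: the enzyme is Sfp with the accession as filed and its product quenches rhodamine fluorescence; 0% = enzyme reaction without inhibitor and -100% = no enzyme wells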
#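 With Hepes-Na pH 7.6 buffer containing 10 mM MgCl2, Sfp (15 nM) modified BHQ-2-YbbR (12.5 uM) using rhodamine-CoA (5 uM). Two reads 30 minutes apart at 525/598 nm yielded each well's rate.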
# Epigenetic derep: derepresses silenced GFP reporter in murine cells; hit rate 0.2% among 280,000; murine LDR cells, GFP reporter derepression, 30 h; Potency, µM (series often up to 53.9 µM), inactives show at the highest dose GFP activation, hits mostly activators; note: % of control where 0% means no effect; nearly all actives have a fitted effect of over 60% in size
#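 In this reporter-derepression format, murine cells bearing a silenced integrated CMV-GFP locus incubate with test compound (30 h, 37 C), then are washed and imaged; fluorescent objects of 20–120 um count as induced cells.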
# IMPase Li cell: cell-permeable IMPase inhibitors with lithium potentiation | CHO-M1 cells, IP1 TR-FRET (IP-One), carbachol + lithium | Potency, µM (top dose mostly 59.4 µM), for inactives: at the highest dose activity, negative = IMPase inhibition, actives largely listed as inhibitors | hit rate 0.35% among 210,000 | AID 1457;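 note: IP1 builds up when IMPase is blocked and the TR-FRET signal falls; plate controls were basal vehicle for no effect and high inhibitor control for full effect; nearly all actives have a fitted effect of over 50% in size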
#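 CHO-M1, 2000 cells/well, 16–30 h culture; cpd + low Li+, 30 min 37C; lysis with d2-IP1/Eu-anti-IP1 Ab, 10 min RT; TR-FRET 665/620 ratio and 620 channel; AC50 via Hill.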
# NPSR antagonist: antagonists of human neuropeptide S receptor cAMP signaling. AID 1461. Potency, µM (series often up to 38.3 µM), inactives show at the highest dose activity change, negative = inhibition, actives largely listed as inhibitors. hit rate 1% among 220,000. CHO-NPSR cells, cAMP TR-FRET, antagonist mode; note: % is set by controls: 0 for no effect and ±100 for the full control effect; nearly all actives have a fitted effect of over 50% in size
# Target sequence (Q6W5P4 whole entry, looked up): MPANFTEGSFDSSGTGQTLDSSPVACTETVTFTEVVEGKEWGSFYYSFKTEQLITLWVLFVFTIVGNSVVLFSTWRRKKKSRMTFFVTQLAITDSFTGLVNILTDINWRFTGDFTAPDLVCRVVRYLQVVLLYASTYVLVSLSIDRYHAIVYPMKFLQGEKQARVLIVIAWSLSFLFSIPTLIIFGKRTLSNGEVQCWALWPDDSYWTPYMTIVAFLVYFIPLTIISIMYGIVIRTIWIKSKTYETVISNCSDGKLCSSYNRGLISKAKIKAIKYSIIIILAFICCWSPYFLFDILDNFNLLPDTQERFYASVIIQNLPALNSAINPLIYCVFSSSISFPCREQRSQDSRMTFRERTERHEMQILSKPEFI
# KAT2A inh: inhibitors of human GCN5L2 histone acetyltransferase; Q92830; GCN5L2 HAT assay, ThioGlo1 CoA-SH fluorescence; Potency, µM (series often up to 58.9 µM), without a hit: top-dose activity change, negative = inhibition, most hits filed as inhibitors; hit rate 0.21% among 390,000; AID 504327; note: % is set by controls: 0 for no effect and ±100 for the full control effect
#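 GCN5L2 (20 nM) in 50mM HEPES pH 7.5, 0.1mM EDTA, 0.01% Tween-20 preincubated 15 min with compounds at room temperature. Reaction started with H3(1-25) 75uM, acetyl-CoA 70uM, ThioGlo1 50uM; CoA-thiol fluorescence (Ex340/Em540) read at 0 and 20 min.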
# JMJD2E inh: blocks human JMJD2E demethylase activity. JMJD2E catalytic domain, FDH-coupled NADH fluorescence (FDH is formaldehyde dehydrogenase). hit rate 1.6% among 230,000. Potency, µM (doses to about 57.1 µM), for the others: top-dose activity change, negative = inhibition, actives largely listed as inhibitors. B2RXH2; active = well fitted inhibition curve with a large enough effect, not every such curve was filed as active; inconclusive = small, poorly fitted or top-dose-only effect, or another doubt; inactive = no such curve, though single readings can be large or run the other way;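 note: 0% = wells with enzyme and -100% = buffer wells without enzyme; nearly all actives have a fitted effect of over 50% in size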
# Target sequence (B2RXH2 1-337 limits assumed): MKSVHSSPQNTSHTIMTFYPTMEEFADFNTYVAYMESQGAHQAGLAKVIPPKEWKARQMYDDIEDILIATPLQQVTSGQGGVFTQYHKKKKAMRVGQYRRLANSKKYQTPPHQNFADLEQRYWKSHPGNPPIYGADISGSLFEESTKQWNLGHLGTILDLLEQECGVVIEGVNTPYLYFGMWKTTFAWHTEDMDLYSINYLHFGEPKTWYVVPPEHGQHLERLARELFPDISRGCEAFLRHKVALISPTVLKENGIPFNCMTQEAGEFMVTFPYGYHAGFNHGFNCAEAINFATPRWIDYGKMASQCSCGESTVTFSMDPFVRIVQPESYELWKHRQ
# * marks the source's active call; other numbers are inactive results; u = inconclusive; x = no result shown; ! = a repeat was not active; [ ] = another dose, or the depositor's remark. Unless noted, calls come from the whole dose curve; as a rule, active = well fitted curve in the direction sought with a large enough effect; inconclusive = small, poorly fitted or top-dose-only effect, or another doubt; inactive = no such curve, though single readings can be large; an effect the other way counts as inactive or inconclusive. Potency is the fitted concentration of half-maximal effect.
SMILES,Sfp inh,Epigenetic derep,IMPase Li cell,NPSR antagonist,KAT2A inh,JMJD2E inh
COC(=O)[C@H](COC(C)(C)C)NC(=O)O[C@@H]1C(=O)c2cc(OC)ccc2O[C@H]1c1cccc(OC)c1,-3%,1%,9%,x,x,u
CCc1cccc(NC(=O)C(Cc2ccccc2)n2cccc2)c1 (stereo unspecified),x,1%,x,x,-12%,x
CCCCn1c(SCC(=O)c2cc(OC)ccc2OC)nc2cc(S(N)(=O)=O)ccc21,-9%,1%,-17%[38.3 µM],-16%[46.1 µM],-2%,-29%
CCC1=NNc2cccc3c(OC)ccc1c23,32µM*,0%,31%[38.3 µM],-9%[46.1 µM],-8%,5µM*
COC(=O)c1cc(OC)c(OC)cc1NC(=O)c1cccc(OC)c1OC,21%,0%,14%,-1%,-3%,92%
CCOc1ccc(-n2nc(CO)c(C(=O)NCc3cccs3)n2)cc1,x,-1%,x,x,-7%,x
CCN(CC)S(=O)(=O)c1ccc(N/N=C/c2cc(OC)ccc2O)nc1,13%,-1%,5%,-27%,0%,13µM*
C=CCOc1ccccc1C(=O)/C=C1/C(=O)Nc2ccccc21,79µM*,x,x,x,15%,x
Cc1ccccc1N1C(S)=C(C#N)C(=O)NC12CCCCC2,14µM*,0%,-1%,6%,-28%,4%
Cc1ccc(N2CCN(c3ccc(C)cc3)C2c2ccncc2)cc1,45µM*,4%,-2%[38.3 µM],u,-6%,4%
CNC(=S)N/N=C(\C)c1ccc2c(c1)OCO2,79µM*,-1%,7%,-26%,-2%,-7%
Fc1ccc(CSc2ncnc3scc(-c4ccccc4)c23)cc1,u,-1%,19%,-52%,-4%,3%
COc1cccc([C@@H]2Oc3ccc(Br)cc3C[C@H]2OC(=O)NCCc2ccc(OC)c(OC)c2)c1,-10%,0%,21%,x,x,3%
COc1ccc2[nH]c3c(c2c1)CCNC3c1ccc([N+](=O)[O-])o1 (stereo unspecified),50µM*,x,x,x,-1%,x
O=C1C(c2c(O)[nH]c3ccccc23)=Nc2ccccc21,16%,1%,-5%,-15%,8%,-1%
Cc1ccccc1OCc1nnc(SCc2cc(=O)[nH]c3ccccc23)n1-c1ccccc1,56µM*,-1%,12%,-18%,0%,-2%
C=CS(=O)(=O)c1sc(Cl)c(N2CCOCC2)c1[N+](=O)[O-],22µM*,6%,20%,u,u,-3%
CCCn1c(=O)c2ccccc2n2c(=S)[nH]nc12,79µM*,x,x,x,-6%,x
CCSc1nnc([C@H](Cc2ccccc2)NC(=O)OC(C)(C)C)o1,16%,3%,14%[38.3 µM],-7%[46.1 µM],3%,-1%
O=C(c1ccc(=O)oc1)N1CCCc2ccccc21,u,7%,-4%[38.3 µM],-10%[46.1 µM],u,14µM*
COC(=O)c1cc2oc(C)cc2n1Cc1ccccc1Cl,x,1%,x,x,-6%,x
C#CCn1c(=NC(=O)c2cccs2)sc2cccc(OC)c21,79µM*,4%,-4%[38.3 µM],-25%[46.1 µM],-17%,u
C=CCN1C(=O)N/C(=C/c2ccc(C)o2)C1=O,10µM*,0%,3%,-25%,-18%,18µM*
CCCCC(=O)NNC(=S)NC(=O)CCC,79µM*,14%,2%,u,-1%,-3%
CCc1c(C)[nH]c2ccc(OC)cc2c1=S,10µM*,2%,-23%,3%,0%,u
SMILES,Sfp inh,Epigenetic derep,IMPase Li cell,NPSR antagonist,KAT2A inh,JMJD2E inh
CCOc1cccc(/C=N/NC(=S)Nc2ccccc2[N+](=O)[O-])c1O,26%,1%,11%,-10%,1%,u
Cc1nn(Cc2ccc(C(=O)NC(C)(C)C)o2)c(C)c1Br,56µM*,0%,9%[38.3 µM],0%[46.1 µM],1%,-1%
NS(=O)(=O)c1ccc(NC(=S)N2CCN(Cc3ccc4c(c3)OCO4)CC2)cc1,22µM*,1%,0%,7%,-10%,-3%
CCCc1cnc2c(c1SCc1cccc(F)c1)c(=O)n(C)c(=O)n2C,x,3%,x,x,-9%,x
COc1ccc(N2CCN(CC(=O)c3ccc(Cl)cc3)CC2)cc1,-22%,x,x,x,-18%,x
Cc1cc(N2CCC(C)CC2)nc2ccc(NC(=O)Cc3c(F)cccc3Cl)cc12,x,9%,x,x,10%,x
NC(=S)N(c1ccccc1)c1ccccc1,45µM*,0%,11%,2%,3%,-5%
COc1ccc(N2CSC3=C(C#N)C(c4ccc(OC)c(OC)c4)CC(=O)N3C2)c(OC)c1 (stereo unspecified),3.2µM*,1%,-11%[38.3 µM],-3%[46.1 µM],-25%,-24%
CN(C)c1ccc(/C=C/c2cc[n+]([O-])cc2)cc1,0%,0%,0%[38.3 µM],-16%[46.1 µM],-12%,-7%
NCc1nnn(Cc2ccccc2)c1N,x,x,5%,x,x,x
COc1ccc2c(c1)CCc1c(C(=O)Nc3c(C)nn(Cc4ccc(Cl)c(Cl)c4)c3C)noc1-2,x,-1%,x,x,0%,x
Cn1c(=O)n(C)c2cc(/C=N/NC(N)=S)ccc21,32µM*,3%,-7%,-1%,-6%,u
COc1ccccc1N1CCN(C(=O)c2ccc3nc(-c4ccco4)c(-c4ccco4)nc3c2)CC1,-7%,0%,20%,-22%,u,u
Oc1ccccc1N=Nc1ccccc1O,19%,3%,12%,-4%,-4%,32µM*
COc1cccc2sc(N(CCCN(C)C)C(=O)c3sc4ccccc4c3Cl)nc12,u,0%,-4%,-20%,-3%,1%
Cc1cccc(S(=O)(=O)c2cn(C)c3cc(N4CCN(c5ccc(F)cc5)CC4)c(F)cc3c2=O)c1,x,0%,x,x,-2%,x
Cc1cccc(OCC(=O)NN2C(=O)C3C4C=CC(O4)C3C2=O)c1 (stereo unspecified),40µM*,1%,4%,8%,3%,-1%
CC1=Nn2c(nnc2-c2ccco2)SC1,56µM*,-1%,4%[38.3 µM],u,-3%,2%
N#C/C(=N\Nc1cccc([N+](=O)[O-])c1)C(=O)c1ccc(Br)cc1,-6%,-1%,20%,6.3µM*,u,-3%
CCOc1ccccc1N1CCN(S(=O)(=O)c2cc(C)ccc2OC)CC1,0%,1%,21%,5%,-8%,-26%
CCNC(=S)NNC(=O)c1nn(C)c(C)c1Cl,-6%,3%,-2%,14%,1%,-26%
CC(=O)OCCCn1c(C)[n+](C)c2cc(Cl)c(Cl)cc21,1%,-5%,4%,-6%,1%,u
CN(C)c1ccc(N2C(=O)CC(Sc3ccccc3C(=O)O)C2=O)cc1 (stereo unspecified),45µM*,-2%,-1%,11%,-7%,0%
O=C(/C=C/c1ccc(Cl)cc1)Nc1nccs1,8%,0%,5%,3%,-6%,5%
Cc1c(CCC(=O)O)c(=O)oc2c(C)c3occ(-c4ccc(Br)cc4)c3cc12,-21%,x,x,x,12%,x
